Test results taken from PubChem BioAssay.
A number with no mark means an inactive call. Activity calls are given as the source filed them. Rule as the data show it, unless noted: active = inhibition above about 42%; inactive = the rest.

Legend:
[1] = StAR promoter reporter inhibitors, counter-screen for LRH-1 inverse agonist project, cell-based, luminescence, high throughput (AID 651611; in the data active = inhibition above about 28%); conditions: StAR promoter luciferase reporter counterscreen, at 3.6 µM, stronger effect = higher value
[2] = molecular target: Nuclear receptor subfamily 5 group A member 2 (Homo sapiens) (UniProt O00482); experiment: NR5A2 activity suppression in reporter cells – cell-based, luminescence, confirmation (AID 651613); conditions: cell-based LRH-1 luciferase reporter, inverse agonism; at 3.6 µM; stronger effect = higher value;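 also: HEK293T cells co-transfected with LRH-1 and StAR promoter luciferase reporter; 0% = vehicle wells and 100% = parental cells lacking receptor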
Sequence of Nuclear receptor subfamily 5 group A member 2 (Homo sapiens) (O00482 whole entry, looked up): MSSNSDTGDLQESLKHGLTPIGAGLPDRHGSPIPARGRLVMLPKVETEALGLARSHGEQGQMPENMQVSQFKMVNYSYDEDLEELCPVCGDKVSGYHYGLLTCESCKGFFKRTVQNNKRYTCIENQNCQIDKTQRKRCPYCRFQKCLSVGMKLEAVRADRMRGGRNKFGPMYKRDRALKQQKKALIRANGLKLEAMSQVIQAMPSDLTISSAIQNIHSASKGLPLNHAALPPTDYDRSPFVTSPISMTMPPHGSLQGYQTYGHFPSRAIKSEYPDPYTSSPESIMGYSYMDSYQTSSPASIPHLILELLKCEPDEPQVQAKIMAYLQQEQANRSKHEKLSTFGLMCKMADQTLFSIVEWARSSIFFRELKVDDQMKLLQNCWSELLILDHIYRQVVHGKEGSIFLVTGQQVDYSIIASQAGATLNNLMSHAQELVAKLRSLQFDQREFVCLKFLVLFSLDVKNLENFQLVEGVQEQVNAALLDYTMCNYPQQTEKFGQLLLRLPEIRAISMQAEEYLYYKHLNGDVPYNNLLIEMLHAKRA

[3] = molecular target: Steroidogenic factor 1 (Homo sapiens) (UniProt Q13285); experiment: inverse agonism at SF1 nuclear receptor – cell-based, luminescence, high throughput, counter-screen for LRH-1 inverse agonist project (AID 651614; in the data active = inhibition above about 44%;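 also: cells cotransfected with StAR promoter reporter and SF1 expression vector; 0% = vehicle on cells with receptor and 100% = vehicle on cells lacking receptor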); conditions: cell-based SF1 luciferase reporter, at 3.6 µM, stronger effect = higher value
Sequence of Steroidogenic factor 1 (Homo sapiens) (Q13285 whole entry, looked up, the tested form may be a part): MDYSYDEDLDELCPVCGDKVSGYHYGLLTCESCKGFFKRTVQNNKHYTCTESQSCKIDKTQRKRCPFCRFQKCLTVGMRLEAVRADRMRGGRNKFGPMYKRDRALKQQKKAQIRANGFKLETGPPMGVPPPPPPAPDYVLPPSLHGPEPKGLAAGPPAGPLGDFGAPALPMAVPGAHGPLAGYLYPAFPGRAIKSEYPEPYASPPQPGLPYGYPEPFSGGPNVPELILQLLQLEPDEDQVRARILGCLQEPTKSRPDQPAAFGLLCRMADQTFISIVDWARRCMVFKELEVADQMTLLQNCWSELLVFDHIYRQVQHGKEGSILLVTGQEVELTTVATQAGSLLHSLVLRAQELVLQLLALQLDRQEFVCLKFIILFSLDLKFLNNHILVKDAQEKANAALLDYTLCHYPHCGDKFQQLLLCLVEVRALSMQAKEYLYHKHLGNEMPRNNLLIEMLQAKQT

[4] = compounds suppressing VP16-driven luciferase signal – cell-based, luminescence, high throughput, counter-screen for LRH-1 inverse agonist project (AID 651615; in the data active = inhibition above about 33%); conditions: Gal4-VP16 luciferase reporter cells, at 3.6 µM, stronger effect = higher value

Row | Compound | inhibition [1] | inhibition [2] | inhibition [3] | inhibition [4]
1 | Cc1cc(-c2nn3c(-c4ccccc4)nnc3s2)c2ccccc2n1 | 7.3% | 38.6% | 22.6% | -31.6%
2 | CC(C)(Oc1ccc(Cl)cc1)C(=O)OCC(=O)NCCc1ccccc1 | 10.5% | 45.2% (active) | 46.8% (active) | 4.06%
3 | COc1ccc(-c2cc3nc(-c4ccccc4)cc(N4CCN(C(C)=O)CC4)n3n2)cc1 | 32.4% (active) | 31.1% | 39.3% | -11.9%
4 | O=c1[nH]c2cc3ccccc3cc2nc1-c1nnnn1C1CCCC1 | 33.8% (active) | 33.4% | 44.6% (active) | 8.72%
5 | O=C(CSc1nc2ccccc2c(=O)n1-c1ccc(F)cc1)Nc1ccc(N2CCOCC2)cc1 | 2.2% | 29.5% | 25.7% | 6.2%
6 | CN(C)S(=O)(=O)c1ccc(C(=O)NCc2ccc3[nH]c4c(c3c2)CCCC4)cc1 | 24.6% | 39.3% | 54.4% (active) | -9.28%
7 | CO/N=C\C(=N\Nc1ccc(OC)cc1)C(=O)c1ccccc1 | -11.7% | 49.5% (active) | 36.8% | 5.9%
8 | Cc1onc(-c2ccccc2)c1C(=O)O/N=C(\N)c1ccc([N+](=O)[O-])o1 | 11.5% | 64.5% (active) | 61.9% (active) | -9.42%
9 | Cc1cccc(NC(=O)COC(=O)CN2C(=O)c3ccccc3C2=O)c1C | 7.19% | 51% (active) | 47.8% (active) | -15%
10 | CCc1cc(=O)oc2c(C)c(OCC(=O)NCCN3CCOCC3)ccc12 | -3.34% | 48.5% (active) | 30.7% | -8.24%
11 | O=C(c1ccc([N+](=O)[O-])o1)N1CCc2ccccc21 | -6.72% | 51.8% (active) | 59% (active) | -36.3%
12 | Cc1cc(O)c(/C=N/Nc2cccc(Cl)c2)c(=O)o1 | -0.11% | 44.5% (active) | 24.6% | 56% (active)
13 | S=C(Nc1cccnc1)Nc1cccc2cnccc12 | 9.29% | 17.3% | 26.2% | 17%
14 | Cc1ccc(/C=C/S(=O)(=O)NCC(=O)OCC(=O)Nc2c(F)cccc2F)cc1 | 26.3% | 52% (active) | 55.4% (active) | -18.4%
15 | COc1ccc(C2=Nn3c(nnc3-c3ccncc3)SC2)cc1OC | 24.5% | 48% (active) | 39.6% | -2.76%
16 | O=[N+]([O-])c1cnccc1Nc1ccc(F)cc1 | 13.2% | 66.8% (active) | 55.2% (active) | 9.14%
17 | CC(C)N1CCc2c(sc(NC(=O)c3ccc([N+](=O)[O-])o3)c2C(N)=O)C1 | 37.6% (active) | 55.4% (active) | 56.4% (active) | -8.36%
18 | CCc1cccc2sc(N3CCN(C(=O)c4ccc([N+](=O)[O-])o4)CC3)nc12 | 3.02% | 57.7% (active) | 52.5% (active) | 17.4%
19 | COc1ccc2c(c1)C1C=CCC1C(c1cc3c(cc1Br)OCO3)N2 (stereo unspecified) | -3.15% | 37% | 30.1% | -14.3%
20 | COc1ccc(NC(=O)CSc2nc3nc(C)cc(C)c3c(=O)[nH]2)cc1 | 3.79% | 43.6% (active) | 48.5% (active) | -2.26%
21 | Cc1ccc(C(=O)Nc2sc3c(c2C(=O)O)CCCCC3)o1 | 12.2% | 34.3% | 69.9% (active) | 45.4% (active)
22 | COc1cc(/C=N/Nc2snc(SC)c2C#N)ccc1O | 13.1% | 28.3% | 44.1% (active) | -90.8%
23 | Cc1onc(-c2c(F)cccc2Cl)c1C(=O)c1ccccc1O | 7.24% | 51.3% (active) | 49.1% (active) | -0.7%
24 | Cc1cc([N+](=O)[O-])ccc1NC(=O)CSc1nnc(C)n1C | -1.6% | 60.6% (active) | 47.1% (active) | -3.16%
